The sample as a whole holds a higher share of hits than the screen did.
Pf Dd2 growth: inhibitors of Plasmodium falciparum Dd2 growth. P. falciparum Dd2 growth, SYBR Green, 72 h. actives 4.3% (n = 120,000). Potency, µM (top dose mostly 28.9 µM), for inactives: top-dose activity, negative = inhibition, usual class: inhibitors; active means well fitted inhibition curve with a large enough effect;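 further: plate controls were DMSO vehicle for no effect and reference drug for full effect; nearly all actives have a fitted effect of over 65% in size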
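Readout: SYBR Green fluorescence, 485 nm excitation, 535 nm emission, after ~16 h lysis at 37C. Before that, Dd2-infected red cells (2.5% hematocrit) grew 72 h with compound, 29 uM top final concentration.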
* marks the source's active call; other numbers are inactive results; i = inactive; ! = not active in a repeat; [ ] = dose if it differs, or a comment. Potency means the concentration at half of the fitted maximal effect.

SMILES | Pf Dd2 growth
Cc1cccc(Nc2ncnc3onc(-c4ccc(Cl)cc4)c23)c1C | -16%
CCc1ncc2c(N3CC4CCC(C3)N4CC(F)(F)F)nc3ccccc3n12 | 3.2µM*
CCOC(=O)C[C@@H]1CCN(C(=O)c2ccccc2)C[C@@H]1CCN1CCC[C@H]1C(N)=O | 3%[44.1 µM]
Clc1ccc(-c2cnc([C@@H]3COCCN3C3CCCCC3)[nH]2)cc1 | -27%[44.1 µM]
Clc1ccccc1C1(c2ccnc(NCc3ccncc3)n2)CCNCC1 | -10%
CC(=O)N1CCC2(C1)C(=O)N(CCc1ccccc1)c1ccccc12 (configuration not stated) | -22%
COc1ccc2[nH]cc(CCNC(=O)C3(Cc4cccnc4)CCCCC(=O)N3)c2c1 (configuration not stated) | i
Cn1ncc(N2CCC(C(=O)Nc3ccccc3)C2)cc1=O (configuration not stated) | 18%
COCc1nc(C2CCN(C(=O)C3CCC3)C2)no1 (configuration not stated) | -4%
CC(C)(C)C1CCc2nc(NC(=O)Cc3ccccc3)sc2C1 (configuration not stated) | 11µM*
COc1ccc(CN(C(=O)c2ccco2)c2ccc(CC(=O)NC(C)C)cc2)cc1 | i
Cc1ccc(Cn2c(C3CCN(C(=O)c4ccc(C(C)(C)C)cc4)CC3)n[nH]c2=O)cc1 | 2.5µM*
CNC(=O)CN1CCCC(N2CCN(c3cccc(C(F)(F)F)c3)CC2)C1 (configuration not stated) | -23%
CN1c2cc(C(=O)Nc3ccc4c(c3)OCCO4)ccc2C(=O)N2CCCCC21 (configuration not stated) | i
COc1ccc(C(=O)N2CCC3(C2)C(=O)N(CCc2ccccc2)c2ccccc23)cc1 (configuration not stated) | 8.9µM*!
O=C1[C@@H]2C[C@@H](O)CN2C2(CN(C3Cc4ccccc4C3)C2)C(=O)N1Cc1ccccc1F | i
Cc1ccc(CNc2ccc3nnc(C4CCC4)n3n2)o1 | 7.1µM*
O=C(NCCSc1c(-c2ccc(Cl)cc2)[nH]c2ccccc12)c1ccc(S(=O)(=O)N2CCOCC2)cc1 | 8.9µM*
Cc1noc(CC2CCN(C(=O)C3CCN(C(=O)C4CCCC4)CC3)CC2)n1 | -1%
O=Cc1cccc(N2CCN(C(=O)Nc3ccccc3)CC2=O)c1 | 59%
COc1ccc(OC)c(Nc2sc(C(=O)c3ccccc3)c(N)c2S(=O)(=O)c2ccccc2)c1 | 8.9µM*
Cc1cnc(CNCC2(O)CNCCOC2)cn1 (configuration not stated) | -13%
O=C(O)COCC(=O)N1CC[C@H](C(=O)Nc2cc(Cl)ccc2O)C1 | 20%[44.1 µM]
Cc1ccc(-n2c3c(c(=O)[nH]c2=O)C(NS(=O)(=O)c2ccc(C)cc2)(C(F)(F)F)C(=O)N3)cc1 (configuration not stated) | 22%
COC[C@@H]1CN(C(=O)c2ccoc2)C[C@H]1c1ccccn1 | -7%
SMILES | Pf Dd2 growth
Cc1noc(C)c1-c1cnc(NC(=O)c2ccc(Cl)cc2)c2c1CCO2 | 28%[44.1 µM]
COCCCNC(=O)C1CCN(Cc2cc3ccccc3n2Cc2ccccc2C)CC1 | -16%
CCC(C)(C)C(=O)N1C[C@@H](CO)[C@H](c2nc(C)no2)C1 | 36%
COc1cccc(N2C(=O)NC(=NC3CCCCC3)C23CCN(C(C)=O)C3)c1 (configuration not stated) | 16%
CC1(c2noc(-c3ccccn3)n2)CCN(C(=O)CCC(=O)N2CC(=O)Nc3ccccc32)CC1 | -17%
COc1ccc(-c2ncc3c(n2)OCCN(Cc2ccccc2)C3=O)cc1 | 1.3µM*
COc1ccc(-c2cc(N3CCCN(C(=O)c4ccccc4)CC3)n[nH]2)cc1 | -1%
Cc1ccc(-c2ccc3nnc(CNC(=O)Cc4cccs4)n3n2)cc1C | i
O=C(c1cc(-c2ccccc2O)n[nH]1)N1CCC2(CCNCC2)CC1 | 1%
CC(c1cccs1)N(C)S(C)(=O)=O (configuration not stated) | -8%[44.1 µM]
Fc1ccc(-c2cnc([C@@H]3COCCN3Cc3cnc4ccccc4c3)[nH]2)cc1 | i
O=C(NCc1ccncc1)C1CCc2nc(N3CCN(C(=O)C4CCC4)CC3)sc2C1 (configuration not stated) | i
CS(=O)(=O)NC[C@H]1Cn2c(-c3ccc(F)cc3)cnc2CO1 | -4%[44.1 µM]
COc1ccc(CCN2C(=O)c3[nH]nc(-c4ccccc4O)c3C2c2ccc(OC)cc2)cc1 (configuration not stated) | 10µM*
Cc1ccc(C2NC(=O)N(CC(=O)NCCc3ccc(Cl)cc3)C3=C2C(=O)OC3)cc1 (configuration not stated) | i
NC(=O)c1ccc(NC(=O)Cn2nc3c(cc2=O)CCCC3)cc1 | -5%
O=C(Cc1ccsc1)N1CC2CC(C1)[C@H]1CCCC(=O)N1C2 (some centres not stated) | -2%
O=C1[C@H]2CN(Cc3ccc(F)c(Cl)c3)C[C@H]2C(=O)N1Cc1ccc2c(c1)OCO2 | i
CCN(C(=O)CSc1nnc(-c2ccc(Cl)cc2)o1)c1ccccc1 | 5%
O=C(C1CC1)N1CCN(Cc2ccccc2)CC(O)C1 (configuration not stated) | 11%
O=C(c1cccc(Cl)c1)N1CCn2c(nn(-c3ccc([N+](=O)[O-])cc3)c2=O)C1 | 5%
Cc1cnccc1NCCn1ccnc1-c1cc2n(n1)CCCNC2 | 10%
COc1ccc(Cl)cc1NC(=O)c1c(OC)cc(=O)n2c1CCCC2 | 50%
CCOc1ccc(CN2C(=O)c3ccccc3Sc3ccc(C(=O)NCCc4ccccc4)cc32)cc1 | -18%
CCC(=O)Nc1ccccc1-c1nc2ccccc2n(CC(=O)Nc2ccccc2OC)c1=O | 3%
SMILES | Pf Dd2 growth
c1cncc(CN2CC[C@H](c3nnc(Cc4c[nH]c5ccccc45)o3)C2)c1 | 11µM*
CCc1nncn1C1CCN(S(=O)(=O)c2ccc(OC)c(OC)c2)CC1 | -17%
CN(C)C[C@@H]1CN(C)C[C@H]1NS(=O)(=O)c1cc(F)cc(F)c1 | 8.9µM*
Cc1ccc(NC(=O)Cn2nc3n(c2=O)CCCCC3)cc1C | 14%
CC1=NS(=O)(=O)N(Cc2ccc(F)cc2F)C=C1C(=O)O | 14%
Cn1nc(C2CCN(C(=O)c3nccc4ccccc34)CC2)c2c1CCOC2 | 63%[5.79 µM]
CCn1c(CO)nnc1C1CC(NC(=O)Cc2ccc(-n3cnnn3)cc2)C1 (configuration not stated) | 4%
COc1cccc(-c2cc(C3CCN(C(=O)Nc4cccc(SC)c4)CC3)[nH]n2)c1 | -28%
COc1ccc(C(=O)NCCC2CCN(C(=O)Nc3cc(F)ccc3F)CC2)cc1OC | -16%
CCOC(=O)N1CCC(N[C@@H]2CC[C@@H]2NC(=O)c2nc(C)oc2C)CC1 | -14%
CC(C)c1ccc(CC(=O)N2CCCc3ncc(C(=O)Nc4cccc(C(F)(F)F)c4)cc32)cc1 | i
Cc1cccnc1CC(C)NC(=O)c1csc2nc(-c3ccccc3Cl)cn12 (configuration not stated) | i

From PubChem BioAssay
